Compound activity as filed in PubChem.
Compounds with a hit are over-represented: about 2.8% of the library has one in this group of screens.
HEK293 viab = counter-screen for SNCA expression inhibitors: cell viability | AID 1671193 | HEK-293-SNCA-luc viability, GF-AFC fluorescence, 24 h | actives 0.12% (n = 150,000) | Potency, µM (titrated, usually from 57.1 µM), for inactives: at the highest dose activity change, negative = cytotoxicity, most hits filed as cytotoxic;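 note: potency is the fitted concentration of half-maximal effect; 0% = DMSO-treated cells and -100% = medium-only wells without cells; nearly all actives have a fitted effect of over 30% in size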
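Cytotoxicity counterscreen: after 24 h compound treatment of genome-edited SNCA-luciferase HEK-293 cells, live-cell protease substrate GF-AFC read by fluorescence after 30 min; activity scaled between DMSO (0%) and medium-only (-100%), curves Hill-fitted.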
SNCA expr inhib = reduces expression of the alpha-synuclein gene | HEK-293 SNCA-luciferase knock-in, luminescence, 24 h | Potency, µM (series often up to 57.2 µM), for inactives: top-dose activity change, negative = inhibition, most hits filed as inhibitors | actives 0.17% (n = 140,000) | AID 1671194;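 note: potency is the fitted concentration of half-maximal effect; plate controls were DMSO cells for no effect and cell-free wells for full effect; nearly all actives have a fitted effect of over 45% in size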
KDM5B inh = blocks human KDM5B histone demethylase activity. Potency, µM (doses to about 57.7 µM), usual class: inhibitors. KDM5B demethylase, FDH-coupled NADH fluorescence (FDH is formaldehyde dehydrogenase). actives 2.6% (n = 220,000). Q9UGL1; note: potency is the fitted concentration of half-maximal effect; 0% is about no effect; nearly all actives have a fitted effect of over 70% in size
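Coupled FDH/NAD⁺ fluorescence readout. KDM5BΔAP 200 nM final; compound titration, 10 min RT preincubation; substrate mix 12.5 µM H3K4me3, 25 µM 2-OG, 50 µM Fe(II), 100 µM ascorbate, 0.25 mM NAD⁺, 0.25 U/mL FDH; ΔRFU over 30 min.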
IP6K1 inh = IP6K1 kinase inhibition. IP6K1 kinase, ADP-Glo luminescence, 2 h; active compounds read low. AID 1645851. Q92551. actives 0.81% (n = 140,000). activity change, % (series mostly up to about 58 µM); in the data active = activity change below about -25%; note: % is set by controls: 0 for no effect and ±100 for the full control effect
Target sequence (Q92551 whole entry, looked up): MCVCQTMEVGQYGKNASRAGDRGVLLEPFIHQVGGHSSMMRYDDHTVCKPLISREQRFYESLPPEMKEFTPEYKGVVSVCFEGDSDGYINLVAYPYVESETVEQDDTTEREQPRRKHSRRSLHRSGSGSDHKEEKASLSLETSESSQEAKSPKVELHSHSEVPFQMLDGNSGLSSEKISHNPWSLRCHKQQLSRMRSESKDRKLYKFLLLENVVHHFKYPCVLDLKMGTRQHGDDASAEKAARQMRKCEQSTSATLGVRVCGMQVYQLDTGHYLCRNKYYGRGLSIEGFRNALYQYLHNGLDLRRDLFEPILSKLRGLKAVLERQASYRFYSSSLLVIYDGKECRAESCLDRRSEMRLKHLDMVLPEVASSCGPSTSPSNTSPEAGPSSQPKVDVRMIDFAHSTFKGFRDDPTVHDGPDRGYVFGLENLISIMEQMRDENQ
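ADP-Glo luminescence measures ADP made by human IP6K1 during a 2 h RT reaction with ATP/IP6 (mix at 1.3 mM/130 uM); top library doses 57.5 and 19.1 uM final.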
An asterisk follows results filed as active; i = inactive; u = inconclusive; x = not tested or not shown; ! = not active in a repeat; [ ] = dose if it differs, or a comment. Unless noted, calls come from the whole dose curve; as a rule, active = well fitted curve in the direction sought with a large enough effect; inconclusive = small, poorly fitted or top-dose-only effect, or another doubt; inactive = no such curve, though single readings can be large; an effect the other way counts as inactive or inconclusive.

SMILES	HEK293 viab	SNCA expr inhib	KDM5B inh	IP6K1 inh
c1ccc(CCCc2noc(-c3ccc(NCc4ccccn4)nc3)n2)cc1	-5.1%	118.9%	u	26.8
COC(=O)[C@@H]1Cc2c([nH]c3ccccc23)[C@H]2C[C@H](NCCNC(C)=O)C[C@@H](c3ccccc3)N21	-7.2%	30.3%	28.2µM*	-13.6
CN1Cc2nc(-c3ccc4c(c3)OCO4)ccc2OCC1=O	-1.1%[87.6 µM]	83.6%[87.6 µM]	31.6µM*	-11.0
COc1ccc(-c2cc3nc4c(c(=O)n3[nH]2)CN(C(=O)c2sccc2C)CC4)cc1	4.7%	-22.0%	u	2.6
Cc1ccc2c(n1)OC(COc1ccccc1)CN(Cc1ccccc1)C2=O (stereo not drawn)	x	x	x	-11.8
COc1ccc(-c2onc(C)c2C(=O)NCc2ccccc2C)cc1	9.1%	-12.9%	u	21.1
O=C(NCCSc1ccc(Cl)cc1)NC1CC1	x	x	i	x
C(=N\N=C(c1ccccc1)c1ccccc1)/c1ccsc1	x	x	i	x
CCNC(=O)c1cc(NC(=O)C(C)C)cc2nc(C)ccc12	3.8%	-14.0%	25.1µM*	30.1
Cc1ccccc1OCC(=N)N	x	x	i	x
Cc1oc(-c2ccccc2)nc1CN1CCN(C(=O)c2ccco2)CC1	x	x	i	x
Cc1[nH]cnc1CN1CCNc2cc(-c3ccccc3)ncc2C1	-5.9%[87.6 µM]	u	31.6µM*	-3.5
Cc1noc(-c2ccn3c(CNC(=O)c4ccc(F)c(Cl)c4)nnc3c2)n1	0.0%	3.0%	25.1µM*	17.7
O=C(NCc1ccc(C(F)(F)F)cc1)[C@@H]1Cc2nc[nH]c2CN1Cc1ccc([N+](=O)[O-])cc1	-6.5%	2.1%	i	21.0
COc1ccc2[nH]c(C(=O)N3CCN4CCS(=O)(=O)N(C5CC5)C(=O)C4C3)cc2c1 (stereo not drawn)	-9.2%	-9.8%	25.1µM*	12.2
O=C(NC1CCN(c2cc(-c3cccs3)[nH]n2)C1)c1cccc(Br)c1 (stereo not drawn)	u	u	7.94µM*	2.1
CN(C)C[C@@H]1CN(c2ncccn2)C[C@H]1NC(=O)c1ccc(C#N)cc1	0.2%	-25.6%	u	1.2
CCn1c(CO)nnc1C1CC(NC(=O)NCCc2ccccc2F)C1 (stereo not drawn)	-4.2%	30.8%	i	6.8
CCOC(=O)c1cc2c(=O)n3ccccc3nc2n(Cc2ccco2)c1=NC(=O)c1c(F)cccc1Cl	u	u	u	-60.3*
COc1ccc(C(=O)/C=C/c2ccccc2OCC#N)c2ccccc12	x	x	i	x
COC[C@@H]1CN(C(=O)CN2CCOCC2)C[C@H]1c1ccncc1	8.9%	-4.6%	i	-4.7
Cc1occc1-c1nc2ccncc2[nH]1	4.1%[87.6 µM]	12.0%[87.6 µM]	31.6µM*!	2.3
Nc1nc2c(ncn2COC(CO)CO)c(=O)[nH]1	-17.5%	0.0857µM*!	x	12.0
O=C(N[C@H]1C[C@H]2C(=O)NC[C@@H](CCC(=O)N3CCN(c4ccccn4)CC3)N2C1)C1CC1	5.5%	-4.6%	31.6µM*	1.3
COc1ccc(-c2cc(N3CCCC(NC(=O)c4ccc(N(C)C)cc4)C3)n[nH]2)cc1 (stereo not drawn)	-9.4%	23.3%	25.1µM*	0.0
SMILES	HEK293 viab	SNCA expr inhib	KDM5B inh	IP6K1 inh
CCc1ccc(NC(=O)N2CCc3c(nc4cc(-c5ccc(OC)cc5)[nH]n4c3=O)C2)cc1	4.5%	54.2%	u	25.8
O=C1N(Cc2ccccc2F)CCOC12CCN(Cc1ccccc1F)CC2	3.0%[87.6 µM]	-22.3%[87.6 µM]	15.8µM*	-4.9
Cc1ccccc1-c1nccc2c(=O)cc(N3CCOCC3)oc12	6.3%[87.6 µM]	-3.3%[87.6 µM]	35.5µM*	-4.7
COc1cc(NC(=O)c2cc3c(N4CCSCC4)nc(C)cn3n2)c(OC)cc1Cl	3.7%	-17.2%	u	5.0
CC(Oc1cccc(Br)c1)C(=O)NNC(=O)c1ccc2c(c1)NC(=O)CCS2 (stereo not drawn)	x	x	i	x
Cc1ccc(Nc2ccc(S(N)(=O)=O)cc2[N+](=O)[O-])cc1	x	x	i	x
CCOCC1(C)COc2ccc(C(=O)Nc3ccc(F)c(Cl)c3)cc2N1 (stereo not drawn)	-24.1%[87.6 µM]	16.9%[87.6 µM]	u	-1.2
CC(C)(C)OC(=O)N1CCC(NC(=O)c2nc(-c3ccccc3)c3ccccn23)CC1	1.1%	92.0%	79.4µM*	-14.7
CC(C)C(CNC(=O)c1n[nH]c(=O)c2ccccc12)N(C)C (stereo not drawn)	x	x	i	x
O=C(O)c1ccccc1NS(=O)(=O)c1cc([N+](=O)[O-])ccc1N/N=C/c1ccsc1	x	x	i	x
COc1ccc(OC)c(CN2CCCn3nc(C)c(-c4cnccc4C)c32)c1	-6.6%[87.6 µM]	-28.3%[87.6 µM]	31.6µM*	4.5
O=C(NC1CCCC1)C1CCCN(C2CCN(C3Cc4ccccc4C3)CC2)C1 (stereo not drawn)	-16.6%	-5.9%	31.6µM*	6.8
O=C(Nc1ccccc1)c1cc2n(n1)CC(c1ccc(Cl)cc1)OC2 (stereo not drawn)	-5.0%	-15.7%	u	22.7
CCNS(=O)(=O)c1ccc(NC(=O)C2c3ccccc3Oc3ccccc32)cc1	x	x	i	x
CNC(=O)[C@@H]1CN(C(=O)C2(c3ccc(OC)cc3)CC2)C[C@H]1CO	10.6%	-9.5%	i	4.8
COc1ccc(C(=O)NCc2nnc3ccc(-c4ccc(Cl)cc4)nn23)c(C)c1	0.9%	-9.2%	25.1µM*	12.4
CCCC(C(=O)Nc1nc2ccc(F)cc2s1)c1ccccc1 (stereo not drawn)	x	x	i	x
CN1CCN(c2ncc3nc(-c4cccs4)c(=O)n(Cc4cccs4)c3n2)CC1	u	13.0%	x	x
COc1ccc2[nH]c3c(c2c1)CCNC31CCN(Cc2ccc(F)cc2F)CC1	9.2%[12.5 µM]	u	11.2µM*	4.0
CN(C)c1ccc(C(=C2C=CC(=[N+](C)C)C=C2)c2ccc(N(C)C)cc2)cc1	u	u	x	-57.6*
O=C1Nc2ccc(-c3ccco3)cc2C(=O)N2CCN(C(=O)NC3CCCCC3)C[C@H]12	2.0%[87.6 µM]	-3.2%[87.6 µM]	28.2µM*	-15.4
C=CC(=O)Nc1cccc(Nc2nc(Nc3ccc(OCCOC)cc3)ncc2F)c1	9.47µM*	x	x	-6.8
O=C(c1cc(Br)cn2ccnc12)N1CCC(N2CCNC2=O)CC1	-12.8%	-6.6%	u	-11.4
CCNc1c(NC(=O)Nc2ccc(Br)cc2F)c(=O)oc2ccccc12	x	x	i	x
CCn1nc(C(=O)Nc2ccc(C)c(S(=O)(=O)N(C)C)c2)c2ccccc2c1=O	x	x	i	x
COc1cc(F)ccc1-c1ccc2c(n1)c(=O)ncn2CCC(F)(F)F	3.5%[87.6 µM]	-8.3%[87.6 µM]	u	-0.1
O=C(NCc1ccccc1)c1nc(S(=O)(=O)Cc2ccccc2)ncc1Cl	u	u	u	-4.8
N#C/C(=C\c1ccnc2ccccc12)c1nc2ccccc2s1	x	x	i	x
COc1ccc(-n2cc(-c3ccnc(NCCC4CCCN4C)n3)cn2)cc1 (stereo not drawn)	-1.7%	41.4%	28.2µM*	7.6
